Test results published in PubChem BioAssay (NCATS).
Results filed as inconclusive are left out. Unmarked numbers belong to inactive results. Calls of active or inactive are those of the source. The call rests on the fitted dose curve; in most records, active means well fitted activation curve with a large enough effect; inconclusive means small, poorly fitted or top-dose-only effect, or another doubt; inactive means no such curve, though single readings can be large or run the other way.

Target: Rap guanine nucleotide exchange factor 3 (Homo sapiens) (UniProt O95398)
Test: Counterscreen qHTS for agonist of cAMP-regulated guanine nucleotide exchange factor 3 (EPAC1) (AID 1645889); further: nearly all actives have a fitted effect of over 40% in size; on activation: % of control where 0% means no effect
Conditions: EPAC1 Rap1B-BODIPY-GDP exchange, fluorescence; series mostly up to 154 µM; activation: at the top concentration
Summary of the method: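 Measured: fluorescence of BODIPY-GDP bound to Rap1B, which falls as exchange proceeds. Conditions include 50 uM competing GDP, 5 and 30 min reads, and a later cAMP challenge for antagonist detection.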
Potency means the concentration at half of the fitted maximal effect.

Going from `O=C(O)/C(=C\c1ccc(-c2ccc(F)cc2)o1)c1ccccc1` to `O=C(NNc1c2ccccc2nc2ccccc12)c1ccccc1O`, the “activation” value falls from -5.53% to -38.7%.

First: CCCCCCn1nc(C(=O)OCC(=O)c2c(N)n(C)c(=O)n(C)c2=O)c2ccccc2c1=O
Second: O=C(COC(=O)c1ccc2c(c1)C(=O)N(Cc1ccncc1)C2=O)Nc1ccccc1[N+](=O)[O-]
The “activation” value of the first is higher: 11.8% for the first, 9.69% for the second.

Compared with `COc1ccc(C(=O)Nc2ccccc2-c2nnn(CC(N)=O)n2)cc1`, `CCN1CCc2c(sc(-n3cccc3)c2C(C)NC(=O)Nc2ccc(C(=O)OC)cc2)C1` (stereo not given) is higher in “activation” value: 23.2% for the first, 37.9% for the second.

First: CCc1c(O)cc(=O)n(-c2ccccc2)c1-c1ccccc1
Second: CCCCC(CC)COC1(c2ccccc2)OC(=O)c2ccccc21 (stereo not given)
The “activation” value of the first is higher: 22.9% for the first, -25.9% for the second.

Compared with `Cc1ccc(C)c(Cn2nc(-c3cc(C)ccc3C)ccc2=O)c1`, `CCN(C(=O)c1noc2c1COc1ccc(C)cc1-2)c1cccc(C)c1` is higher in “activation” value: 8.52% for the first, 35.5% for the second.

Going from `Cc1cc2oc(=O)c(CC(=O)O)c(C)c2c2occ(-c3ccccc3)c12` to `CCOC(=O)C1=C(C)N=c2s/c(=C/c3cccc([N+](=O)[O-])c3O)c(=O)n2C1c1ccccc1` (stereo not given), the “activation” value falls from 7.73% to -1.87%.

Compared with `C=CCn1c(=NC(=O)c2sc3ccccc3c2Cl)sc2cc(S(N)(=O)=O)ccc21`, `Cc1cccc(C(=O)N=c2c(C#N)cc3c(=O)n4cccc(C)c4nc3n2Cc2ccco2)c1` is higher in “activation” value: -3.52% for the first, 20.1% for the second.

Compared with `Cc1nnc(-c2ccco2)c2cn(-c3cccc(Br)c3)nc12`, `O=C(CSc1nc(-c2cccs2)nc2cc(=O)[nH]n12)Nc1cccc(C(F)(F)F)c1` is lower in “activation” value: 12.4% for the first, -5.67% for the second.

First: COc1ccc(/C=N\Nc2ccc([N+](=O)[O-])cc2)c(C(=O)O)c1OC
Second: O=C(Cc1ccc(Cl)cc1)N/N=C/c1ccc(O)c(O)c1
The “activation” value of the first is lower: 8.33% for the first, 18.3% for the second.

First: O=C(c1ccc(-c2nnc(Nc3cccc(Cl)c3)c3ccccc23)cc1)N1C[C@H]2C[C@H](C1)c1cccc(=O)n1C2
Second: CCOc1ccc(S(=O)(=O)Nc2cc(NS(=O)(=O)c3ccc(OCC)cc3)cc(C(=O)O)c2)cc1
The “activation” value of the first is higher: 16.2% for the first, 5.84% for the second.

Compared with `CC1=C(C(=O)OC(C)C)C(c2ccc(C)o2)C(C(=O)OC(C)C)=C(C)N1`, `C/C=C/c1cc(OC)c2c(c1)[C@H](C)[C@@H](c1ccc(O)c(OC)c1)O2` is lower in “activation” value: 1.1% for the first, -9.01% for the second.

First: CCOC(=O)N(C)c1c(CC)nc2c(OCc3ccc(C(F)(F)F)cc3)cccn12
Second: Cc1ccc(S(=O)(=O)Nc2ccc(S(=O)(=O)Nc3nccs3)cc2)cc1C
The “activation” value of the first is higher: 26.3% for the first, 13.4% for the second.

`Cc1csc2c(=O)sc(NC(=O)c3cccs3)nc12` was tested, and the “activation” value was 17.5%.

First: O=C(Cn1ncc(Cl)c(Cl)c1=O)NC(=O)NC1CCCCC1
Second: CC1CCC(NC(=O)Cn2c3c(c(-c4ccccc4Cl)cc2=O)CCC3)CC1 (stereo not given)
The activation of the first is higher: 9.51% [at 30.8 µM] for the first, 6.93% [at 30.8 µM] for the second.

Compared with `COc1ccc(N=C2SC(C(=O)Nc3ccc(C(=O)O)cc3)CC(=O)N2Cc2cccs2)cc1` (stereo not given), `COc1cc(/C=N/NC(=O)c2ccccc2O)ccc1OCC(=O)Nc1ccccc1` is higher in activation: 7.24% [at 30.8 µM] for the first, 13.4% [at 30.8 µM] for the second.

Compared with `Cc1cc(C)c(C)c(S(=O)(=O)N2CCCCC2C(=O)O)c1C` (stereo not given), `C[C@H](c1ccccc1)N1C[C@H](COCc2ccccc2)Oc2cc(N3CC[C@@H](O)C3)ccc2S1(=O)=O` is higher in activation: -1.83% [at 30.8 µM] for the first, 20% [at 30.8 µM] for the second.

Compared with `O=C(/C=C/c1ccco1)NC(=S)Nc1cccc(-c2nc3ccccc3o2)c1`, `CCOc1cc(/C=C/c2cc(C(=O)O)c3ccccc3n2)ccc1OC` is lower in activation: 10.2% [at 30.8 µM] for the first, 6.45% [at 30.8 µM] for the second.

Going from `N#CC(c1nc2ccccc2nc1OCCO)S(=O)(=O)c1ccccc1` (stereo not given) to `O=C(C=Cc1ccccc1)c1c[nH]c2ccccc2c1=O`, the activation falls from 20.5% [at 30.8 µM] to 9.21% [at 30.8 µM].

First: Nc1ccc(SC(F)(F)F)cc1C(=O)c1ccccc1
Second: NS(=O)(=O)c1ccc(NC(=O)c2cccc(N3C(=O)c4ccccc4C3=O)c2)cc1
The activation of the first is lower: 5.87% [at 30.8 µM] for the first, 23.3% [at 30.8 µM] for the second.

Compared with `O=C(N/N=C/c1ccc(O)c([N+](=O)[O-])c1)C1CC1(c1ccccc1)c1ccccc1` (stereo not given), `O=C(N[C@H](Cc1ccc(Cl)cc1)C(=O)O)OCC1c2ccccc2-c2ccccc21` is lower in activation: 11.6% [at 30.8 µM] for the first, 8.84% [at 30.8 µM] for the second.

With `Oc1ccc(NCc2ccc(OCc3ccccc3Cl)cc2)cc1` the Potency was 56.2 µM (active).
